Screens from PubChem.
Hits are enriched below; roughly 3.1% of the tested compounds scored in any of these assays.
SKKanGAS inh: blocks kanamycin growth of S. pyogenes SKKanGAS strain; BacTiter-Glo, 6 h; inhibition, % at 7.5 µM; hit rate 1.3% among 300,000; AID 1662;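 active = mean replicate score, as percent of positive control median, at least 50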;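 note: strain carries kanamycin resistance gene driven by streptokinase promoter and grows in 40 µg/ml kanamycin; loss of luminescence reflects streptokinase promoter inhibition or plain growth inhibition; 0% = median of DMSO wells and 100% = positive control at its reference dose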
Beta cell apopt: blocks beta cell apoptosis | INS-1E cytokine-induced death, ATP luminescence, 48 h; percent of positive-control rescue, neutral wells zero | protection from apoptosis, % (no concentration beside the values) | AID 435005 | hit rate 0.8% among 300,000;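 active = Every replicate reaches about 75%, or at least half do and their mean reaches it too, limit read from the data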;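 note: 0% = cytokine-treated negative control wells and 100% = positive control rescue; higher means more ATP so stronger rescue from cytokine killing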
PP5 primary: inhibitors of human protein phosphatase 5 (PP5). hit rate 0.18% among 320,000. inhibition, % at 6.7 µM. purified PP5c, OMFP substrate fluorescence. AID 1987;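 active = inhibition above the campaign's mean inhibition across all tested compounds plus 3 SD, cut at about 9.5% in these data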;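 note: 0% = DMSO only and 100% = 100 µM cantharidin control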
PP1 counter: PP1-alpha (human) inhibition in PP5 counter-screen | purified PP1alpha, OMFP fluorescence | inhibition, % at 6.7 µM | hit rate 0.9% among 320,000;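 active = inhibition above the mean inhibition of all tested compounds plus 3 SD, computed separately for each screening campaign, cut at about 15% in these data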
Target sequence (P62136 whole entry, looked up): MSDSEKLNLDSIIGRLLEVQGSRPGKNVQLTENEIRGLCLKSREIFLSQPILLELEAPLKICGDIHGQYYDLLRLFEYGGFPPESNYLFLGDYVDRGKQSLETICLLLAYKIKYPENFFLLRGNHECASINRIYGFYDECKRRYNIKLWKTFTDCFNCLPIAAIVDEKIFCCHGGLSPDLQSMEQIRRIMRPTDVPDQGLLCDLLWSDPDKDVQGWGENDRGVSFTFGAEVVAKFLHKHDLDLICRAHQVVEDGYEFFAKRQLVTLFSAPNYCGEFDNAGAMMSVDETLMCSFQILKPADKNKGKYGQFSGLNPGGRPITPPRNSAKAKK
CSC inhib: blocks cancer stem cells; hit rate 1.1% among 300,000; cancer stem cell-like cells viability, luminescence; inhibition, % at 7.5 µM; in the data active = inhibition above about 75%; tested in HMLE shEcad cells
PP1 confirm: human PP1 phosphatase inhibition, confirmation | hit rate 52% among 1,900 | inhibition, % at 6.7 µM | shares compounds with PP1 counter | AID 2358 | purified PP1alpha, OMFP substrate fluorescence;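 active = mean PP1 inhibition above a set limit taken from the earlier primary screen, cut at about 15% in these data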
PP5 counter: inhibits human PP5 phosphatase in PP1 counter-screen | shares compounds with PP1 counter | purified PP5c, OMFP fluorescence | inhibition, % at 6.7 µM | hit rate 4% among 1,900 | AID 2360;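 active = mean PP5 inhibition over triplicate wells above about 9.5% taken from the earlier PP1 screen, limit read from the data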
* = called active by the depositor; ? = inconclusive; . = no result given.

SMILES | SKKanGAS inh | Beta cell apopt | PP5 primary | PP1 counter | CSC inhib | PP1 confirm | PP5 counter
Cc1ccc2nc(N3C(=O)C(O)=C(C(=O)c4ccco4)C3c3ccc(C)o3)sc2c1 (stereo not given) | 40 | 0 | 2 | 26* | 10 | 25* | 0
O=C(O)CN1C(=O)/C(=C\c2ccccc2OCc2ccc(Cl)cc2Cl)SC1=S | 71* | -2 | 0 | 24* | 48 | 21* | 0
COc1cnc(-c2ccccn2)nc1Sc1ccc(Cl)cc1 | ? | 12 | 2 | 35* | -2 | 46* | 1
COc1cc(NC(=O)c2c(F)c(F)c(OC)c(F)c2F)ccc1NC(=O)c1cccs1 | 4 | 10 | 3 | 0 | 22 | . | .
CN(C(=O)C(=O)c1cn(CC(=O)N2CCCC2)c2ccccc12)C1CCCCC1 | 33 | -8 | 4 | -4 | -5 | . | .
CCOc1ccc(N=Nc2c(C)[nH]n(-c3ccccc3)c2=O)cc1 | 0 | . | 0 | 0 | -3 | . | .
Cc1ccc(NS(=O)(=O)c2ccc3c(c2)CCN3C(=O)CCC(=O)O)cc1Cl | -1 | -10 | -2 | 10 | -2 | . | .
Cn1cnnc1SCC(=O)Nc1ccc(OCc2ccccc2)cc1 | -2 | -5 | 1 | 24* | 19 | 4 | -3
Cc1ccc(NC(=O)C(OC(=O)c2ccc(C=O)cc2)c2ccccc2)cc1Cl (stereo not given) | 31 | -9 | 2 | 22* | -7 | 12 | -3
COCc1cc(C)nc(N/N=C/c2ccc(-c3ccc(Cl)cc3[N+](=O)[O-])o2)c1C#N | -7 | . | . | . | . | . | .
COc1ccc(-c2ccnc3nc(-n4cccc4)nn23)cc1 | 2 | 6 | 0 | 19* | 11 | 19* | -5
O=C(CC(Sc1ccc(Br)cc1)C(=O)O)c1ccc(F)cc1 (stereo not given) | -5 | . | 1 | 1 | . | . | .
CCCN1C(=O)/C(=C/c2ccc(C)s2)SC1=Nc1ccc(OC)cc1 | 18 | 2 | 3 | 0 | 16 | . | .
COc1ccc(N2CCN(C(=O)CN3C(=O)NC4(CCCCCC4)C3=O)CC2)cc1 | . | -2 | 1 | -2 | . | . | .
O=C(COc1coc(CN2CCCc3ccccc32)cc1=O)Nc1ccc([N+](=O)[O-])cc1 | 6 | -1 | -2 | 21* | 9 | 4 | -4
O=C(/C=C/c1ccc(F)cc1)NC(=S)NNC(=O)[C@H]1C[C@@H]1c1ccccc1 | 85* | 7 | 3 | 18* | -5 | 7 | -3
S=C(NCCCN1CCOCC1)Nc1ccc(Cl)c(Cl)c1 | 2 | -4 | 3 | -3 | -7 | . | .
CCNC1=C(Cl)C(=O)c2ccccc2C1=O | 11 | 55 | 3 | -2 | -7 | . | .
COc1cc(/C=N/Nc2nc(Nc3ccc(C)cc3)nc(-n3nc(C)cc3C)n2)cc(OC)c1OC | 74* | 51 | 4 | 22* | 1 | 21* | 0
CCOc1ccc(NC(=S)NNC(=O)c2ccc(Br)cc2)cc1 | 1 | 5 | 2 | 1 | -17 | . | .
CC(C)(C)c1ccc(C(=O)NNC(=O)CCC(=O)Nc2ccccc2)cc1 | 4 | -1 | 0 | -7 | -1 | . | .
COc1ccc([C@H]2[C@@H]3C=CCC[C@@]3(C)C(=O)N2Cc2ccccc2)cc1Cl | 24 | 8 | 5 | 2 | 30 | . | .
CC(Oc1ccccc1)C(=O)N=Nc1c(O)[nH]c2ccc(Br)cc12 (stereo not given) | 4 | -3 | -1 | 18* | -15 | 14 | 0
COc1ccc2cc(OCC(=O)NNC(=O)Nc3ccc(C(C)=O)cc3)ccc2c1 | -2 | 0 | 1 | 43* | . | 41* | -2
O=C(CNC(=O)c1ccc(Br)cc1)NCc1cccnc1 | -3 | -3 | 2 | -4 | -15 | . | .
SMILES | SKKanGAS inh | Beta cell apopt | PP5 primary | PP1 counter | CSC inhib | PP1 confirm | PP5 counter
COc1ccc(/C=C2\N=C(c3c(-c4ccccc4)noc3C)OC2=O)cc1OC | -11 | -4 | 1 | 19* | -20 | -3 | -2
CC(=O)NC(c1ccc(C)cc1)c1cc([N+](=O)[O-])c2cccnc2c1O (stereo not given) | ? | 71 | 6 | 19* | 104* | 21* | 3
Clc1ccc2nc(-c3ccccn3)c(Nc3ccc4c(c3)OCO4)n2c1 | 92* | 1 | 3 | 46* | 22 | 40* | -1
O=C(c1cc(F)c(F)cc1Cl)N1CCCc2ccccc21 | -10 | 0 | -3 | 3 | 18 | . | .
CCN(CC)c1ccc(/C=N/N=C(c2ccccc2)c2ccccc2)c(O)c1 | -5 | 13 | 2 | 1 | 61 | . | .
Nc1ccc(C(O)(C(F)(F)F)C(F)(F)F)cc1 | 3 | -7 | 0 | -4 | -5 | . | .
CCOCCCNC(=O)Cn1cnc2c(cnn2-c2ccc(C)c(C)c2)c1=O | -7 | -13 | 1 | 2 | -12 | . | .
Cn1c(=O)c(C(=O)CN2CCc3ccccc32)c(N)n(Cc2ccccc2)c1=O | 6 | -3 | 2 | 22* | 0 | -2 | -1
C#CCOCCOCCOCCNc1nc(N2CCN(C(=O)[C@H](Cc3ccc(O)cc3)n3cc([C@@H](N)C(C)CC)nn3)CC2)nc(N2CCN(C(=O)[C@H](Cc3cc4ccccc4[nH]3)n3cc([C@@H](N)Cc4ccc(O)cc4)nn3)CC2)n1 (stereo not given in full) | 1 | . | 4 | 22* | -5 | -10 | -1
O=S(=O)(c1ccccc1F)N1CCN(c2nc(-c3cccnc3)nc3ccccc23)CC1 | . | -7 | 3 | 7 | . | . | .
CC(C)(C)NC(=S)NNC(=O)[C@H]1C[C@@H]1c1ccccc1 | 0 | -2 | 1 | -2 | -7 | . | .
COc1ccc(-c2nnc(NC(=O)c3ccc(F)cc3)o2)cc1 | 91* | 7 | 3 | 24* | 27 | 25* | -3
CCN1CCN(C(c2ccc(C(F)(F)F)cc2)c2ccc3cccnc3c2O)CC1 (stereo not given) | 100* | 86* | 3 | 18* | 104* | -6 | -1
Cn1c(SCC(=O)c2ccc3c(c2)Cc2ccccc2-3)nnc1-c1ccccc1 | 1 | 3 | 3 | 26* | -14 | 32* | -1
CC12CCC(=O)N1C(C(=O)N1CCN(c3ccc(C(F)(F)F)cc3[N+](=O)[O-])CC1)CS2 (stereo not given) | 2 | -13 | 0 | -2 | -9 | . | .
O=C(Cc1ccc(Cl)cc1)N/N=C/c1c(Cl)cccc1Cl | 10 | 2 | 1 | -1 | 11 | . | .
COc1ccc(/C=N\NC(=O)c2cc(O)c(O)c(O)c2)cc1COc1ccc(C(=O)OCC(C)C)cc1 | 90* | 2 | 7 | 27* | 50 | 25* | 0
O=C(Nc1ccccc1N1CCCC1)c1cccc(-c2cc3ccccc3oc2=O)c1 | 8 | 6 | 0 | 18* | 90* | 19* | -1
O=C(O)c1cc(-c2ccc(N3CCOCC3)cc2)nn1-c1ccc(F)cc1F | 8 | -1 | 2 | 24* | -3 | 27* | -3
CC(C)(C)c1ccc(-c2nn(CCC#N)cc2/C=N/O)cc1 | 8 | -2 | 4 | 32* | 0 | 1 | 2
CN(C)c1ccc(N=Cc2ccco2)cc1 | . | 35 | 1 | 18* | . | 10 | 3
CCCCCCCCCCCCCCCC[N+](C)(C)CCN(Cc1ccc(OC)cc1)c1ncccn1 | . | 100* | 11* | 69* | 117* | 35* | 7
